Experimental data taken from PubChem BioAssay AID720517 (National Center for Advancing Translational Sciences (NCATS), 2013).
Records with an inconclusive call do not appear. A number with no mark means an inactive call. Calls follow the shape of the dose curve; as a rule, active = well fitted activation curve with a large enough effect; inconclusive = small, poorly fitted or top-dose-only effect; inactive = flat fitted curve, though single readings scatter.

Assay: qHTS for Inhibitors of Cell Surface uPA Generation: FP59 Counterscreen for Cherry-picked Compounds; also: 0% is about no effect
Conditions: FP59 anthrax toxin cytotoxicity counterscreen, cells; series mostly up to 115 µM; activity (protection from FP59): at the top concentration

Row | SMILES | activity (protection from FP59)
1 | CCCCNc1nnc(SCC(=O)c2c(N)n(CCC)c(=O)[nH]c2=O)s1 | -1.3%
2 | CC1(CC(=O)N/N=C/c2cc(Br)c(O)cc2O)OCCO1 | 1.07%
3 | C[C@]12CCC(O)CC1CCC1C2CC[C@]2(C)C(c3cc(C(F)(F)F)n[nH]3)CCC12 (stereo partly specified) | -1.52%
4 | CC(=O)c1c(C)n(-c2ccccc2Br)c2ccc(O)cc12 | -1.5%
5 | COc1ccc(C2=C/C(=C\c3ccccc3OC(C)=O)C(=O)O2)cc1 | 3.33%
6 | COc1cc(CN2CCN(S(=O)(=O)c3ccccc3)CC2)cc(OC)c1OC | -1.15%
7 | O=C(NC1CCCC1)c1nc2c(nnn2Cc2ccccc2Cl)c(=O)[nH]1 | -0.974%
8 | CCN1CCCCC(=N/O)/C(=N/O)CCCC1 | -1.44%
9 | O=C(c1cc(COc2c(F)cccc2F)on1)N1CCc2ccccc2C1 | -0.72%
10 | COc1ccc(CCNC(=O)Cn2cccc2C(=O)c2ccccc2)c(OC)c1 | -0.888%
11 | Cc1ccc(S(=O)(=O)NCC(=O)N/N=C/c2ccc(Cl)cc2)cc1 | -0.814%
12 | CCOc1ccccc1N(CC(=O)Nc1ccc(OC)cc1)S(=O)(=O)c1ccccc1 | 7.21%
13 | COc1ccc2nc3c(cc2c1)c(NC(=O)C1CCCO1)nn3CC(C)C (stereo unspecified) | -1.28%
14 | Cc1cc(=O)n2nc(N3CCCC(C(=O)NCc4ccc(Cl)cc4)C3)sc2n1 (stereo unspecified) | -1.4%
15 | O=C(COc1ccccc1F)NCC(c1ccc(F)cc1)N1CCOCC1 (stereo unspecified) | -1.3%
16 | Cc1ccccc1N1C(=O)C(Cc2ccc(F)cc2)S/C1=C(\C#N)C(N)=O (stereo unspecified) | -1.54%
17 | O=C(O)COc1ccccc1/C=N/NC(=O)CNC(=O)c1ccco1 | -1.05%
18 | Cn1nc(N2CCN(S(=O)(=O)c3ccccc3)CC2)c(=O)n(C)c1=O | -1.3%
19 | COc1cc(/C=N/NC(=O)c2cc(-c3ccco3)nc3ccccc23)cc(OC)c1O | -1.46%
20 | COC(C[C@H](O)[C@H](C)[C@@H](O)COCc1ccccc1)OC | -1.17%
21 | O=C(CN(c1ccccc1F)S(=O)(=O)c1ccccc1)Nc1ccc2c(c1)OCCO2 | -0.778%
